Assay results taken from ChEMBL document CHEMBL1961873, “Compounds: GSK PKIS; Assays: Nanosyn kinase panel” (2012).

Each compound was assayed against Ribosomal protein S6 kinase alpha-1 (Homo sapiens) (UniProt Q15418). Conditions: at 0.1 µM.
Chain of Ribosomal protein S6 kinase alpha-1 (Homo sapiens) (Q15418 whole entry): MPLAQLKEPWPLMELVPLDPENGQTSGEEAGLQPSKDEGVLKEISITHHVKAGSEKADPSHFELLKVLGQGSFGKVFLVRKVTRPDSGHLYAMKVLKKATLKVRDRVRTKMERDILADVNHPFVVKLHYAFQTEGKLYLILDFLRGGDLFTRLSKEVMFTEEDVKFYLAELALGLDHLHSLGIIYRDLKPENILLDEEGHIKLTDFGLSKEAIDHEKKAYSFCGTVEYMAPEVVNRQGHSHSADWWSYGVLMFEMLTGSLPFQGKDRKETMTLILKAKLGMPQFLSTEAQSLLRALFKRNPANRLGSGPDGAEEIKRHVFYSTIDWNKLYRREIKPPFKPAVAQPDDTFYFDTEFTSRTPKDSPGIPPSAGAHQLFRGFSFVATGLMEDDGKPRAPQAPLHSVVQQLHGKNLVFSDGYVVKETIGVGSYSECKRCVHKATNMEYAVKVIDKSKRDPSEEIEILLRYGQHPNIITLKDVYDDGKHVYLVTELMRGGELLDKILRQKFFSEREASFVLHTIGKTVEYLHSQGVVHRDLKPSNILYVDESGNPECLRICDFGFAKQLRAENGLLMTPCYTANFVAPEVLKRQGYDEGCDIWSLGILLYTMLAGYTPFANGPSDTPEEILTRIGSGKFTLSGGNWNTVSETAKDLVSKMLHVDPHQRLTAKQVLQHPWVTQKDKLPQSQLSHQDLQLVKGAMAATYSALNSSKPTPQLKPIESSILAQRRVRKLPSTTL
Work on `NC(=O)Cc1ccccc1Oc1nccc(-c2c(-c3ccc(F)cc3)ncn2C2CCNCC2)n1` yielded an inhibition of 1.2%. `C[C@@H](Oc1cc(-n2cnc3ccc(OC4CCN(C)CC4)cc32)sc1C(N)=O)c1ccccc1Cl` showed an inhibition of 2.3%. For `NS(=O)(=O)c1ccc(N/N=C2\C(=O)Nc3ccc(-c4cnco4)cc32)cc1`, the inhibition was -0.32%. `NS(=O)(=O)c1ccc(Nc2cc(-c3ccc(O)c(F)c3)n[nH]2)cc1` gave an inhibition of 4.13%. `CCS(=O)(=O)c1ccc(OC)c(Nc2ncc(-c3ccccc3Cl)o2)c1` was tested, and the inhibition was 1.95%. In the case of `COc1cc(Nc2ncc3c(C)nc(-c4cccc(C(F)(F)F)c4)n3n2)cc(OC)c1OC`, the inhibition is reported as 5.19%. `Cc1ccc(C(=O)NC2CCC2)cc1-c1ccc(C(=O)NCC2CC2)cc1` showed an inhibition of 1.52%. In the case of `C[C@@H](Oc1cc(-n2cnc3ccc(OCC4CCN(C)CC4)cc32)sc1C(N)=O)c1ccccc1Cl`, the inhibition is reported as 3.39%. `Fc1ccc(-c2ncn(C3CCNCC3)c2-c2ccnc(Oc3ccc4c(c3)OCO4)n2)cc1` showed an inhibition of 1.84%. Work on `CCS(=O)(=O)c1ccc(OC)c(Nc2ncc(-c3cccc(-c4ccccc4F)c3)o2)c1` yielded an inhibition of 0.18%. Work on `CN(c1ccc(NC(=O)Nc2c(Cl)cccc2Cl)cc1)c1ccnc(Nc2cccc(CS(C)(=O)=O)c2)n1` yielded an inhibition of 2.34%. Compound `O=C(NCC1CC1)c1ccc(-c2cccc(C(=O)NC3CC3)c2)cc1` has an inhibition of -0.06%. With `COc1ccc2cc(-c3c(-c4ccncc4)nc(-c4ccc(S(C)(=O)=O)cc4C)n3C)ccc2c1` the inhibition was 6.01%. In the case of `NC(=O)c1ccc(Oc2nccc(-c3c(-c4ccc(F)cc4)ncn3C3CCNCC3)n2)cc1`, the inhibition is reported as 2.06%. With `Nc1nccc(-c2c(-c3ccc(F)cc3)ncn2C2CCC(O)CC2)n1` (stereo not drawn) the inhibition was -0.24%. Work on `COc1cc2ncn(-c3cc(OCCc4ccccc4)c(C(N)=O)s3)c2cc1OC` yielded an inhibition of 0.33%. In the case of `Cc1ccc(NC(=O)c2ccoc2)cc1-c1ccc(C(=O)NCC2CC2)cc1`, the inhibition is reported as 1.06%. In the case of `COc1cc(Nc2ncc(-c3ccccc3)o2)cc(OC)c1OC`, the inhibition is reported as 0.23%. `O=C(Nc1n[nH]c2nc(-c3ccc(O)cc3)c(Br)cc12)C1CC1` gave an inhibition of 7.28%. Compound `CCc1nccc2c1nc(-c1nonc1N)n2CC` has an inhibition of 5.37%. `COc1ccc(C2=C(N3CCc4ccccc43)C(=O)NC2=O)cc1` gave an inhibition of 2.46%. Work on `COc1ccc(-c2ccc3c(NC(=O)C4CC4)n[nH]c3n2)cc1` yielded an inhibition of 0.22%. `COc1cc2ncn(-c3cc(OCc4ccccc4C(F)(F)F)c(C(C)=O)s3)c2cc1OC` was tested, and the inhibition was 1.38%. `Fc1ccc(-c2ncn(C3CCNCC3)c2-c2ccnc(Oc3ccc(Oc4ccccc4)cc3)n2)cc1` gave an inhibition of 3.01%. Work on `COc1cc2ncn(-c3cc(OCc4cccs4)c(C(N)=O)s3)c2cc1OC` yielded an inhibition of 4.14%. Work on `O=C(Nc1ccc(Oc2ccc3[nH]c(NC(=O)c4ccccc4)nc3c2)cc1)Nc1cc(C(F)(F)F)ccc1F` yielded an inhibition of 1.17%. Compound `Fc1ccc(-c2nc3n(c2-c2ccncc2)CCS3)cc1` has an inhibition of 3.03%. Work on `Fc1ccc(-c2ncn(C3CCNCC3)c2-c2ccnc(Oc3ccc(F)c(F)c3)n2)cc1` yielded an inhibition of 0.34%. In the case of `COc1cccc(/C=N/Nc2ncnc3c2cnn3-c2cccc(OC)c2)c1`, the inhibition is reported as 1.05%. `C/C(Nc1ccc(S(N)(=O)=O)cc1)=C1/C(=O)Nc2ccccc21` gave an inhibition of 1.62%. With `NS(=O)(=O)c1ccc(N/N=C2\C(=O)Nc3ccc(C(=O)NCCCn4ccnc4)cc32)cc1` the inhibition was 2.58%. Compound `CN(C)CCOc1ccc(-c2cc(-c3ccc4c(c3)CCC4=NO)c(-c3ccncc3)o2)cc1` has an inhibition of -0.55%. For `COc1ccc2cc(-c3c(-c4ccncc4)nc(-c4ccc([S+](C)[O-])cc4C)n3C)ccc2c1` (stereo not drawn), the inhibition was -0.66%. `FC(F)(F)c1cccc(Nc2nccc(-c3cnn4nc(-c5ccccc5)ccc34)n2)c1` showed an inhibition of 1.01%.

The compounds below were run against Ribosomal protein S6 kinase alpha-1 (Homo sapiens) (UniProt Q15418). Conditions: at 1 µM.
In the case of `NC(=O)Cc1ccccc1Oc1nccc(-c2c(-c3ccc(F)cc3)ncn2C2CCNCC2)n1`, the inhibition is reported as 0.63%. Compound `C[C@@H](Oc1cc(-n2cnc3ccc(OC4CCN(C)CC4)cc32)sc1C(N)=O)c1ccccc1Cl` has an inhibition of 12.4%. `NS(=O)(=O)c1ccc(N/N=C2\C(=O)Nc3ccc(-c4cnco4)cc32)cc1` showed an inhibition of 3.8%. `NS(=O)(=O)c1ccc(Nc2cc(-c3ccc(O)c(F)c3)n[nH]2)cc1` was tested, and the inhibition was 32.6%. For `CCS(=O)(=O)c1ccc(OC)c(Nc2ncc(-c3ccccc3Cl)o2)c1`, the inhibition was 5.76%. `COc1cc(Nc2ncc3c(C)nc(-c4cccc(C(F)(F)F)c4)n3n2)cc(OC)c1OC` was tested, and the inhibition was 26.7%. In the case of `Cc1ccc(C(=O)NC2CCC2)cc1-c1ccc(C(=O)NCC2CC2)cc1`, the inhibition is reported as 1.45%. `C[C@@H](Oc1cc(-n2cnc3ccc(OCC4CCN(C)CC4)cc32)sc1C(N)=O)c1ccccc1Cl` showed an inhibition of 16.8%. `Fc1ccc(-c2ncn(C3CCNCC3)c2-c2ccnc(Oc3ccc4c(c3)OCO4)n2)cc1` gave an inhibition of 3.67%. In the case of `CCS(=O)(=O)c1ccc(OC)c(Nc2ncc(-c3cccc(-c4ccccc4F)c3)o2)c1`, the inhibition is reported as 1.38%. With `CN(c1ccc(NC(=O)Nc2c(Cl)cccc2Cl)cc1)c1ccnc(Nc2cccc(CS(C)(=O)=O)c2)n1` the inhibition was 4.66%. `O=C(NCC1CC1)c1ccc(-c2cccc(C(=O)NC3CC3)c2)cc1` gave an inhibition of 0.15%. In the case of `COc1ccc2cc(-c3c(-c4ccncc4)nc(-c4ccc(S(C)(=O)=O)cc4C)n3C)ccc2c1`, the inhibition is reported as 9.72%. `NC(=O)c1ccc(Oc2nccc(-c3c(-c4ccc(F)cc4)ncn3C3CCNCC3)n2)cc1` showed an inhibition of 1.84%. `Nc1nccc(-c2c(-c3ccc(F)cc3)ncn2C2CCC(O)CC2)n1` (stereo not drawn) gave an inhibition of 2.78%. Work on `COc1cc2ncn(-c3cc(OCCc4ccccc4)c(C(N)=O)s3)c2cc1OC` yielded an inhibition of -0.89%. In the case of `Cc1ccc(NC(=O)c2ccoc2)cc1-c1ccc(C(=O)NCC2CC2)cc1`, the inhibition is reported as 0.4%. Compound `COc1cc(Nc2ncc(-c3ccccc3)o2)cc(OC)c1OC` has an inhibition of 3.07%. Work on `O=C(Nc1n[nH]c2nc(-c3ccc(O)cc3)c(Br)cc12)C1CC1` yielded an inhibition of 33%. For `CCc1nccc2c1nc(-c1nonc1N)n2CC`, the inhibition was 35.2%. In the case of `COc1ccc(C2=C(N3CCc4ccccc43)C(=O)NC2=O)cc1`, the inhibition is reported as 4.09%. For `COc1ccc(-c2ccc3c(NC(=O)C4CC4)n[nH]c3n2)cc1`, the inhibition was 2.59%. In the case of `COc1cc2ncn(-c3cc(OCc4ccccc4C(F)(F)F)c(C(C)=O)s3)c2cc1OC`, the inhibition is reported as 2.01%. Work on `Fc1ccc(-c2ncn(C3CCNCC3)c2-c2ccnc(Oc3ccc(Oc4ccccc4)cc3)n2)cc1` yielded an inhibition of 2.7%. `COc1cc2ncn(-c3cc(OCc4cccs4)c(C(N)=O)s3)c2cc1OC` gave an inhibition of 12.6%. `O=C(Nc1ccc(Oc2ccc3[nH]c(NC(=O)c4ccccc4)nc3c2)cc1)Nc1cc(C(F)(F)F)ccc1F` was tested, and the inhibition was 5.03%. Work on `Fc1ccc(-c2nc3n(c2-c2ccncc2)CCS3)cc1` yielded an inhibition of 2.88%. Compound `Fc1ccc(-c2ncn(C3CCNCC3)c2-c2ccnc(Oc3ccc(F)c(F)c3)n2)cc1` has an inhibition of 2.83%. Compound `COc1cccc(/C=N/Nc2ncnc3c2cnn3-c2cccc(OC)c2)c1` has an inhibition of 0.75%. Compound `C/C(Nc1ccc(S(N)(=O)=O)cc1)=C1/C(=O)Nc2ccccc21` has an inhibition of 14.5%. `NS(=O)(=O)c1ccc(N/N=C2\C(=O)Nc3ccc(C(=O)NCCCn4ccnc4)cc32)cc1` showed an inhibition of 7.85%. Work on `CN(C)CCOc1ccc(-c2cc(-c3ccc4c(c3)CCC4=NO)c(-c3ccncc3)o2)cc1` yielded an inhibition of -1.02%. `COc1ccc2cc(-c3c(-c4ccncc4)nc(-c4ccc([S+](C)[O-])cc4C)n3C)ccc2c1` (stereo not drawn) was tested, and the inhibition was -1.48%. With `FC(F)(F)c1cccc(Nc2nccc(-c3cnn4nc(-c5ccccc5)ccc34)n2)c1` the inhibition was 1.56%.
